The values that follow come from PubChem BioAssay (Tox21).

Records with an inconclusive call do not appear. Entries that show only a call come without a potency. The source made the active and inactive calls. The call rests on the fitted dose curve; in most records, active means well fitted activation curve with a large enough effect in the signal ratio in the repeat runs (not every such curve was filed as active); inconclusive means weak or mixed curves, or effect the other way; inactive means no such curve, though single readings can be large or run the other way; the % refers to the signal ratio.

Peroxisome proliferator-activated receptor gamma (Homo sapiens), sequence (P37231 whole entry, looked up): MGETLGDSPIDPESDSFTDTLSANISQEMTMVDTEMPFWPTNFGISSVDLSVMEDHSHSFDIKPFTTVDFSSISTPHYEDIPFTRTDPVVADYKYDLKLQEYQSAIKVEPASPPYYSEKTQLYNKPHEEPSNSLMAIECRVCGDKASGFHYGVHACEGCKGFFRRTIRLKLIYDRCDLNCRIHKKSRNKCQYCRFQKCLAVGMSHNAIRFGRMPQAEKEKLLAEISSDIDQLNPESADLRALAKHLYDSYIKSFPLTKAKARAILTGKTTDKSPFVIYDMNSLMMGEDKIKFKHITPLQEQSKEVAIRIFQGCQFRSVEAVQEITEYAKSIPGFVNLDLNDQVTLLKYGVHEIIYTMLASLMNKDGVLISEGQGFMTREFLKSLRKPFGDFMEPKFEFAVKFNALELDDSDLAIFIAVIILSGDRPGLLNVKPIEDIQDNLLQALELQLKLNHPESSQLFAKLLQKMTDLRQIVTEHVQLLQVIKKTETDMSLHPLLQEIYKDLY

The assay has as its target Peroxisome proliferator-activated receptor gamma (Homo sapiens) (UniProt P37231). Description: qHTS assay to identify small molecule agonists of the peroxisome proliferator-activated receptor gamma (PPARg) signaling pathway (AID 743094). The following applies: HEK293H PPARg-UAS-bla, beta-lactamase FRET ratio, 17 h; series mostly up to 57 µM. From the text:
U.S. Tox21 Program National Center for Advancing Translational Sciences [NCATS] NIH Chemical Genomics Center [NCGC] U.S. Environmental Protection Agency [EPA] National Institutes of Environmental Health Sciences [NIEHS] National Toxicology Program [NTP] U.S. Food and Drug Administration [FDA] Tox21 Assay Overview: The peroxisome proliferator-activated receptors (PPARs) are lipid-activated transcription factors of the nuclear receptor superfamily with three distinct subtypes namely PPAR alpha, PPAR delta (also called PPAR beta) and PPAR gamma (PPARg). All these subtypes heterodimerize with Retinoid X receptor (RXR) and these heterodimers regulate transcription of various genes. PPAR-gamma receptor (glitazone receptor) is involved in the regulation of glucose and lipid metabolism. To identify the compounds that activate PPAR-gamma signaling, GeneBLAzer PPAR gamma UAS-bla HEK293H cell line (Invitrogen, Carlsbad, CA, USA) containing a beta-lactamase reporter gene under control of the control of an upstream activator sequence (UAS) stably integrated into HEK293H cells was used to screen Tox21 compound library.
Tox21 Assay Protocol Summary: PPARg-bla cells were dispensed at 3000 cells/6uL/well in 1536-well black wall/clear bottom plates using a Multidrop Combi (Thermo Fisher Scientific, Waltham, MA) dispenser. After the assay plates were incubated at 37C and 5% CO2 for 5 h, 23 nL of compounds dissolved in DMSO, positive controls or DMSO only was transferred to the assay plate by a Pintool station (Kalypsys, San Diego, CA). The assay plates were incubated at 37C for 17 h. After 1 uL of LiveBLAzerTM B/G FRET substrate was added using a Bioraptr Flying Reagent Dispenser (FRD) workstation (Beckman Coulter, Indianapolis, IN, USA), the plates were incubated at room temperature for 1 h, and fluorescence intensity was measured by an Envision plate reader (PerkinElmer, Shelton, CT).
In general terms: In qHTS, concentration-response curves come from the screen itself.
Regarding `CCCCCCCCCCCCCCC(=O)O`, the Potency entry was “inactive”. As to `C=COCC1CCC(COC=C)CC1` (stereo not given), the Potency entry is “inactive”.

For the compound `CCOCC(C)O` (stereo not given), the Potency result is “inactive”. Consider `NC(CCC(=O)O)C(=O)O` (stereo not given), for which the Potency entry was “inactive”. As to `CCCCCCCC1CCCC1=O` (stereo not given), the Potency entry is “inactive”. On the same count and under the same terms, the same measure for `Cc1ncc(COP(=O)(O)O)c(C=O)c1O`: “inactive”. `N[C@H](C(=O)O)[C@@H](O)c1ccc(O)c(O)c1`: the Potency result was “inactive”. As for `CC(C)=CCC/C(C)=C/C#N`, the Potency entry is “inactive”. For the compound `CCC1C(=O)OCC1Cc1cncn1C` (stereo not given), the Potency result was “inactive”.

Regarding `CC(C)(C)c1ccc(-c2ccc(C(C)(C)C)cc2)cc1`, the Potency entry was “inactive”. With `CC(C)CCCO`, the Potency entry is “inactive”. The same measure, in the same setting: the same measure for `Nc1ccn([C@@H]2O[C@H](CO)[C@@H](O)C2O)c(=O)n1` (stereo not given in full): “inactive”; for `COc1ccnc(CS(=O)c2nc3cc(OC(F)F)ccc3[nH]2)c1OC` (stereo not given): “inactive”. Regarding `CC(CC=O)CC(C)(C)C` (stereo not given), the Potency result is “inactive”. Take `O=C(O)CNC(=O)c1ccccc1`: the Potency entry is “inactive”. As to `Cc1ccc(C(=O)c2ccc(CC(=O)O)n2C)cc1`, the Potency result is “inactive”. Still for that read-out and setting: the result for `O=C(CO)[C@@H](O)[C@H](O)[C@H](O)CO` reads “inactive”.

`COc1cc(C)nc(-n2nc(C)cc2OC)n1`: the Potency result is “inactive”. The same measure, in the same setting: the result for `C[C@@H]1CCC[C@H](C)N1` reads “inactive”. On the same count and under the same terms, the same measure for `CN(C)[C@@H]1C(=O)C(C(=O)NCN2CCCC2)=C(O)[C@@]2(O)C(=O)C3=C(O)c4c(O)cccc4[C@@](C)(O)C3C[C@@H]12` (stereo not given in full): “inactive”; for `CCC(=O)OCc1ccccc1`: “inactive”; for `O=C(O)c1cc(C(=O)O)cc(C(=O)O)c1`: “inactive”. As for `CCCCc1ccc2c(n1)[C@@H](c1ccc(OC)cc1C[C@H](C)C(=O)O)[C@H](C(=O)O)[C@H]2c1ccc2c(c1)OCO2`, the Potency entry was “inactive”. With `CCOC(=O)COC(=O)c1ccccc1C(=O)OCC`, the Potency result is “inactive”.

As for `[Ca+2]`, the Potency result is “inactive”. Still for that read-out and setting: the result for `Nc1c2c(nc3c1CCC3)CCCC2` reads “inactive”; that for `CC(=O)c1ccc2ccccc2c1`, “inactive”. Consider `CCOC(=O)C1=NOC(c2ccccc2)(c2ccccc2)C1`, for which the Potency result was “inactive”.

In the case of `O=S(=O)(O)c1cccc(S(=O)(=O)O)c1`, the Potency result was “inactive”.

On to `CC(C)NNC(=O)c1ccncc1`, for which the Potency result is “inactive”. For the compound `CC(C)CC(C)(N)C#N` (stereo not given), the Potency result is “inactive”. Turning to `Cc1cc(C)c(N=Nc2c(O)c(S(=O)(=O)O)cc3cc(S(=O)(=O)O)ccc23)cc1C`, the activation is -9.42% [at 7.08 µM] (inactive).

For `CC1=NS(=O)(=O)c2cc(Cl)ccc2N1`, the Potency result was “inactive”. On the same count and under the same terms, the result for `CCC(C(=O)NC(=O)NC(C)=O)c1ccccc1` (stereo not given) reads “inactive”; that for `CC(C)(C)OC(=O)c1cccc(N)c1`, “inactive”. On the same count and under the same terms, the same measure for `C[N+]1(C)[C@@H]2CC(OC(=O)[C@H](CO)c3ccccc3)C[C@H]1[C@@H]1O[C@@H]12` (stereo not given in full): “inactive”. Regarding `CO[Si](C)(OC)c1ccccc1`, the Potency result is “inactive”. Same read-out and setting: the result for `O=C(CO)[C@@H](O)[C@H](O)[C@@H](O)CO` reads “inactive”; that for `CO[C@@]1(NC(=O)C(C(=O)O)c2ccc(O)cc2)C(=O)N2C(C(=O)O)=C(CSc3nnnn3C)CO[C@@H]21` (stereo not given in full), “inactive”. With `[O-][n+]1cccc(CO)c1`, the Potency entry was “inactive”.
